We go through 44 compounds from PMC4336329 (PLoS ONE, 2015).

The structures appear in SMILES notation. In all, about 310,000 compounds went through this assay and about 14,000 (4.5%) showed an effect of 50% or more. The effect is printed as a negative number. For the sample, strong results were picked, then their nearest neighbours and some compounds at random.
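Also: peak tail current of the secondary pulse compared with the same well before compound.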

Chain of human ether-à-go-go-related gene (hERG) potassium channel (Q12809 whole entry, looked up): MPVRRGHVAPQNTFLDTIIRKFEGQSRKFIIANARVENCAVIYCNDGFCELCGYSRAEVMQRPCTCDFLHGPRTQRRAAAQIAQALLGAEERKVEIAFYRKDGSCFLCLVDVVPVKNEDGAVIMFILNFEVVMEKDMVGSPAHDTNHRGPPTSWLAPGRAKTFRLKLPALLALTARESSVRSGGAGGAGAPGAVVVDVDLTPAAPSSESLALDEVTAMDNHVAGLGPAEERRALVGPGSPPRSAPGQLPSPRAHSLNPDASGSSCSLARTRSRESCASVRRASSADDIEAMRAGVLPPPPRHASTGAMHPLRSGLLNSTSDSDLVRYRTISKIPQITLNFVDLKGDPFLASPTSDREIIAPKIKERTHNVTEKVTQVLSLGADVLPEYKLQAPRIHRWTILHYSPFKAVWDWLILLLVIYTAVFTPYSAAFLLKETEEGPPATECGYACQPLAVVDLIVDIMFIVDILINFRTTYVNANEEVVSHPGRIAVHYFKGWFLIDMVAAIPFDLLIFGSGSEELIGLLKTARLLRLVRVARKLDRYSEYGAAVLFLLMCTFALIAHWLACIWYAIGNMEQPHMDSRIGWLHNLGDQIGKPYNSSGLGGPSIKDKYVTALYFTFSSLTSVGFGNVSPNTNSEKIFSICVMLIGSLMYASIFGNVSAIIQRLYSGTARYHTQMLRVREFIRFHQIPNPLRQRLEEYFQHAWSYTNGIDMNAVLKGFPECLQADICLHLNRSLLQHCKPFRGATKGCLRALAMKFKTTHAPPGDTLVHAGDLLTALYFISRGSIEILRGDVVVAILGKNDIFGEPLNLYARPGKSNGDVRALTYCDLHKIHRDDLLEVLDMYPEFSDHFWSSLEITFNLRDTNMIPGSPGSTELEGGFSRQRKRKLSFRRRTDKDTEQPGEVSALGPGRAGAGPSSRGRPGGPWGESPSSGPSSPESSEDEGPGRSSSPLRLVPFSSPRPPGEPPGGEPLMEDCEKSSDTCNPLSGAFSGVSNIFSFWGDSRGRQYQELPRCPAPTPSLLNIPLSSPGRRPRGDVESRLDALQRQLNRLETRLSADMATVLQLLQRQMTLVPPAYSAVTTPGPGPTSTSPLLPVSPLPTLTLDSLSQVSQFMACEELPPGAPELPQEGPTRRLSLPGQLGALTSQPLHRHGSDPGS

The test concerns the target human ether-à-go-go-related gene (hERG) potassium channel (human, UniProt Q12809). Description: primary screen, population patch clamp on CHO cells stably expressing hERG; higher = less effect of the substance.
Turning to `CCN1CCN(CCCNC(=O)CCc2nc(-c3ccc(OC)cc3)no2)CC1`, the “hERG current change (%, negative = inhibition) at 10uM” value came out at -2.35%. The same measure for `Cl.O=C(/C=C/c1ccc(Br)o1)NCCCN1CCOCC1`: 7.91%; for `O=C(Cn1cnc2sc(-c3ccccc3)cc2c1=O)NCc1ccco1`: -3.75%; for `CC(=O)N1CCN(C(=O)c2cccc(S(=O)(=O)N3CCN(c4ccccc4)CC3)c2)CC1`: -16.5%. The same measure for `Cc1ccc(CN2CCN(Cc3ccc4c(c3)OCCO4)CC2CCO)cc1` (centres unmarked): -39.8%. Consider `CCN(CC(=O)NCc1cccs1)C(=O)COc1cccc(C(F)(F)F)c1`, for which the “hERG current change (%, negative = inhibition) at 10uM” value is listed as -38.2%. For the compound `O=C1/C(=C\c2ccc([N+](=O)[O-])cc2)CCc2ccccc21`, the “hERG current change (%, negative = inhibition) at 10uM” value amounted to -6.6%. For `O=[N+]([O-])c1cc(S(=O)(=O)NCCc2ccccn2)ccc1Cl`, the “hERG current change (%, negative = inhibition) at 10uM” value amounted to -21.8%. For the compound `O=C(CSc1ccc2nnc(-c3cccnc3)n2n1)NCc1ccc2c(c1)OCO2`, the “hERG current change (%, negative = inhibition) at 10uM” value is -53.3%. Turning to `Nc1nc2ccccc2n1CCOc1ccc(Cl)cc1`, the “hERG current change (%, negative = inhibition) at 10uM” value was -51.1%.

In the case of `CC(Nc1nc(-c2ccccc2O)nc2ccccc12)c1ccccc1` (centres unmarked), the “hERG current change (%, negative = inhibition) at 10uM” value was 5.73%. Take `Cc1cc(C)n(-c2c(F)c(F)c(COC(=O)c3ccccc3)c(F)c2F)n1`: the “hERG current change (%, negative = inhibition) at 10uM” value was 5.11%. Regarding `CCOc1ccc2nc(Cl)c(C3CC(c4ccco4)=NN3S(C)(=O)=O)cc2c1` (centres unmarked), the “hERG current change (%, negative = inhibition) at 10uM” value is -41.1%. The same measure for `Cc1noc(C)c1S(=O)(=O)Nc1ccc(C(=O)N2CCC(C)CC2)cc1`: -4.35%; for `COc1ccc2cc(C(=O)C3CCCN(C(=O)c4csnn4)C3)ccc2c1` (centres unmarked): -13.2%; for `Cc1ccc2[nH]c(C(=O)O)c(NC(=O)CN3CCN(c4cccc(C)c4C)CC3)c2c1.Cl`: 13.1%. The same measure for `C=CCOC(=O)C1=C[C@H](c2cn(C(C)=O)c3ccccc23)C[C@H](OCCCCO)O1`: -38.7%.

As to `O=c1c2ccccc2nc(-c2ccco2)n1/N=C/c1ccco1`, the “hERG current change (%, negative = inhibition) at 10uM” value is 13.1%. Turning to `COc1ccc2[nH]cc(C(=O)CCl)c2c1`, the “hERG current change (%, negative = inhibition) at 10uM” value came out at 8.92%. Regarding `COCCCn1c(SCC(=O)Nc2cccc(C)n2)nnc1-c1ccco1`, the “hERG current change (%, negative = inhibition) at 10uM” value was -69.3%.

Regarding `Cc1cc(NC(=O)CSc2nc3ccc(Cl)cc3[nH]2)no1`, the “hERG current change (%, negative = inhibition) at 10uM” value is 9.82%.

Regarding `CC(Nc1ncnc2ccccc12)c1ccccc1` (centres unmarked), the “hERG current change (%, negative = inhibition) at 10uM” value was determined as 5.95%. With `O=C(Nc1ccc(Cl)cc1C(F)(F)F)c1ccccc1`, the “hERG current change (%, negative = inhibition) at 10uM” value is given as 8.81%.

Consider `CCOC(=O)c1c(OCCO)nn(-c2ccc(Cl)cc2)c1N`, for which the “hERG current change (%, negative = inhibition) at 10uM” value is -51.8%. In the case of `CC1CCN(C(=O)CSCC(=O)Nc2nc(-c3cccs3)cs2)CC1`, the “hERG current change (%, negative = inhibition) at 10uM” value was -20.6%. The same measure for `CC(=O)NC(CC(=O)Nc1nccs1)c1ccccc1.O=C(O)C(=O)O` (centres unmarked): 1.49%; for `O=S(=O)(NC1=NCCCCCC1)c1cccs1`: 3.19%. On to `COc1ccc(OCCn2c(=O)sc3ccccc32)cc1`, for which the “hERG current change (%, negative = inhibition) at 10uM” value is reported as -8.81%. The same measure for `CCCOc1ccc(C(=O)N2CCN(c3ccc(N)cc3Cl)CC2)cc1`: -31.7%; for `O=C(NCC1CC1)C1CCCN(S(=O)(=O)c2ccc(-n3cnnn3)cc2)C1` (centres unmarked): -63.7%. Regarding `COc1ccccc1NC(=O)CCN1C(=O)C2CC=C(Cl)CC2C1=O` (centres unmarked), the “hERG current change (%, negative = inhibition) at 10uM” value was -2.46%. In the case of `COCCN1C(=O)C(=O)/C(=C(/O)c2ccc(S(=O)(=O)N3CCCCC3)cc2)C1c1ccc(OC)c(OC)c1` (centres unmarked), the “hERG current change (%, negative = inhibition) at 10uM” value is given as 8.21%. For the compound `O=C(c1c(Cl)cccc1Cl)N1CCN(c2cccc3[nH]ccc23)CC1`, the “hERG current change (%, negative = inhibition) at 10uM” value is on record as 22.3%. Take `COC(=O)Oc1ccc(/C=N/NS(=O)(=O)c2ccccc2)cc1OC`: the “hERG current change (%, negative = inhibition) at 10uM” value is 21.2%. The figure for `O=C(CN1CCN(Cc2ccccc2)CC1)Nc1ccc(Br)cc1` is -71.9%; for `COc1ccc(NC(=O)Cn2nnc(C(=O)NCc3cccs3)c2N)cc1` it is 13.9%. The same measure for `O=C1C=C(Nc2ccc(Cl)cc2)CC(c2ccc(Cl)cc2)C1` (centres unmarked): -2.27%.

`CCOc1ccccc1OCCC(=O)OCC(=O)c1ccc[nH]1`: the “hERG current change (%, negative = inhibition) at 10uM” value is listed as -16.2%. Take `C1CCCCCC2(CCCCC1)OCC(CN1CCOCC1)O2` (centres unmarked): the “hERG current change (%, negative = inhibition) at 10uM” value stood at -20.5%. The same measure for `O=C1CCC(=O)N1OCCCOc1ccc2c(c1)CCC2`: 1.61%; for `CCn1cc(C(=O)NCc2ccccc2OC)c(=O)c2ccc(C)nc21`: 17.6%; for `CCOc1ccc(NC(=O)CN2CCN(CC(=O)Nc3ccc(Cl)c(C(F)(F)F)c3)CC2)cc1`: -57%. The figure for `Cc1cccn2c(=O)c3cc(C(=O)NC4CCCCCC4)sc3nc12` is 9.51%. The same measure for `COc1ccc(S(=O)(=O)N2CCN(C(c3ccccc3)c3ccccc3)CC2)cc1NC(C)=O`: 21.2%.
